Bioassay records: PubChem, National Center for Advancing Translational Sciences (NCATS)
A selection: hits, their analogues and other compounds. The true share with any hit is near 8.3%.
MCF10A rerep: A quantitative high throughput screen for small molecules that induce DNA re-replication in MCF 10a normal breast cells | actives 2.9% (n = 350,000) | Potency, µM (doses to about 46.1 µM), without a hit: top-dose activity, positive = re-replication, usual class: activators | MCF 10A DNA re-replication, Hoechst nuclear intensity, 48 h; note: potency is the fitted concentration of half-maximal effect; % of control where 0% means no effect; nearly all actives have a fitted effect of over 50% in size
VP16 counter: VP16 counterscreen qHTS for inhibitors of ROR gamma transcriptional activity | actives 3.5% (n = 310,000) | Potency, µM (top dose mostly 53.6 µM), without a hit: at the top dose activity, negative = inhibition, hits mostly inhibitors | Drosophila S2 Gal4-VP16 UAS-luciferase, luminescence, 20 h | AID 2546, 2010;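 note: Gal4-VP16 expression switched on by copper sulfate through the metallothionein promoter; potency is the fitted concentration of half-maximal effect; % is set by controls: 0 for no effect and ±100 for the full control effect; nearly all actives have a fitted effect of over 50% in size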
Giardia kill: Small Molecules that selectively kill Giardia lamblia: qHTS; actives 0.15% (n = 340,000); activity change, % at 7.66 µM, hits read low; AID 540267, 2011; Giardia lamblia trophozoite viability; in the data active = activity change below about -80%; inconclusive = between about -30% and that limit;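 note: parasites exposed to compound for two days anaerobically before the ATP read; % is set by controls: 0 for no effect and ±100 for the full control effect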
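Trophozoite viability was measured as ATP-dependent luminescence, read 15-30 min after reagent addition. Before that, parasites at 100 cells/well were exposed to compounds for 48 h, anaerobically, at 37 deg C.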
Chronic BCR inh: qHTS Assay to Find Inhibitors of Chronic Active B-Cell Receptor Signaling; actives 0.05% (n = 340,000); ABC-DLBCL IkBa-CBG/CBR reporter, luminescence ratio, 4 h; Potency, µM (titrated, usually from 46.1 µM), for the others: at the top dose activity change, negative = inhibition, actives largely listed as inhibitors; active = well fitted inhibition curve with a large enough effect in the signal ratio, with a control signal flat, not every such curve was filed as active; inconclusive = small, poorly fitted or top-dose-only effect, or effect the other way, or a change in a side signal; the % refers to the signal ratio;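 note: potency is the fitted concentration of half-maximal effect; plate controls were basal doxycycline-induced cells for no effect and cells given 10 µM MG132 for full effect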
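Doxycycline induced both beetle luciferases in TMD8 lymphoma cells; IKK-driven degradation limits the IkappaBalpha-fused green signal, while red luminescence normalises for cell number and nonspecific effects. Compounds tested up to 46 uM, 4 hrs.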
SW480 rerep: A quantitative high throughput screen for small molecules that induce DNA re-replication in SW480 colon adenocarcinoma cells | actives 1.8% (n = 340,000) | Potency, µM (series often up to 46.1 µM), for the others: top-dose re-replication activation, actives largely listed as activators | SW480 DNA re-replication, Hoechst DNA content imaging, 48 h; note: potency is the fitted concentration of half-maximal effect; % of control where 0% means no effect; nearly all actives have a fitted effect of over 55% in size
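Compounds, transferred as 23 nL by pin tool, were incubated with cells for 48 hr; DNA content per nucleus was then quantified by Hoechst staining and fluorescence plate imaging.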
RORgamma inh: qHTS for inhibitors of ROR gamma transcriptional activity; AID 2551, 2010; actives 5.4% (n = 310,000); Nuclear receptor ROR-gamma (Mus musculus), P51450; Potency, µM (highest dose often 53.6 µM), without a hit: at the highest dose activity change, negative = inhibition, actives largely listed as inhibitors; Drosophila S2 Gal4-RORgamma UAS-luciferase reporter, 20 h; note: potency is the fitted concentration of half-maximal effect; % is set by controls: 0 for no effect and ±100 for the full control effect; nearly all actives have a fitted effect of over 60% in size
Target sequence (P51450 whole entry, looked up, the tested form may be a part): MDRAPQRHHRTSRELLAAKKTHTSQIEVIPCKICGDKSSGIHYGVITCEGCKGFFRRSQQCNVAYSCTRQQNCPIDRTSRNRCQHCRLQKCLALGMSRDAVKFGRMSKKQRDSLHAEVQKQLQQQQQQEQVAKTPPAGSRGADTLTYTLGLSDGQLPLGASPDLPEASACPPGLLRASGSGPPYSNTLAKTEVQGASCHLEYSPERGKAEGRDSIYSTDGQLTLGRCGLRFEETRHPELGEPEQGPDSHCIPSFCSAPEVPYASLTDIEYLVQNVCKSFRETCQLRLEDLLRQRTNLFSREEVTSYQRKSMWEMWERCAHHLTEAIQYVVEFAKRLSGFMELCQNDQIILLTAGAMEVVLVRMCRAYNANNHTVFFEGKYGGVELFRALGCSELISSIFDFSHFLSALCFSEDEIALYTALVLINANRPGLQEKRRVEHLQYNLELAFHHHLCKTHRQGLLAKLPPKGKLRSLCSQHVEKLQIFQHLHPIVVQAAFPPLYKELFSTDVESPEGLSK
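Read-out: Photinus luciferase luminescence; inhibitors lower reporter signal. Insect Schneider cells with Gal4-ROR gamma fusion under metallothionein promoter, UAS reporter; 700 uM final copper sulfate induction, 20 hr, ambient temperature.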
* = called active by the depositor; u = inconclusive; x = no result given; [ ] = another dose, or the depositor's remark. Unless noted, calls come from the whole dose curve; as a rule, active = well fitted curve in the direction sought with a large enough effect; inconclusive = small, poorly fitted or top-dose-only effect, or another doubt; inactive = no such curve, though single readings can be large; an effect the other way counts as inactive or inconclusive.

SMILES | MCF10A rerep | VP16 counter | Giardia kill | Chronic BCR inh | SW480 rerep | RORgamma inh
O=C(COc1ccc(Cl)cc1Cl)NCc1ccco1 | 4.5% | -17.9% | -0.1 | u | -1.5% | u
O=C(NNC(=S)Nc1cccc(C(F)(F)F)c1)c1cccc(Cl)c1 | u | u | 13.4 | u | u | u
Fc1cccc(NC(=S)NC2CCCCCCC2)c1 | u | 7.08µM* | 10.4 | u | 7.8% | 3.55µM*
CCc1cccc(C)c1NC(=O)CCNC(=O)c1cccc(C)c1 | 1.9% | -2.7% | -11.8 | 0.5% | u | -38.6%
CC(NC(=S)Nc1c(Cl)cccc1OC(F)F)C(C)(C)C (stereo not drawn) | -8.0% | 11.2µM* | 7.4 | -0.7% | -0.4% | 12.6µM*
Oc1ccc(N=Nc2n[nH]c(-c3ccccc3)n2)cc1 | u | -27.2% | 5.9 | u | -6.1% | u
Cc1ccc(S(=O)(=O)CCC(=O)c2ccc(F)cc2)cc1 | 4.61µM* | 2.82µM* | -3.8 | 3.9% | u | 3.98µM*
CC(=O)c1cccc(NS(=O)(=O)c2ccc(-c3cnc(C4CC4)o3)cc2)c1 | 19.8% | 8.91µM* | -2.2 | -13.2% | 1.0% | -30.3%
Cc1cc(C)n(CC(=O)NC2C(=O)N3C(C(=O)O)=C(CSc4nnc(C)s4)CSC23)n1 (stereo not drawn) | 0.731µM* | -6.8% | -27.9 | 1.2% | -5.8% | -8.5%
Cc1cc(NC(=O)CSc2nc(C)c(C)n2CC(C)C)no1 | 2.9% | x | 11.5 | -0.5% | 12.3% | x
CCOc1ccc(C(=O)Nc2ccc(NC(=O)c3ccco3)c(Cl)c2)cc1Br | 5.8µM* | -10.2% | 8.1 | -13.8% | -13.8% | -27.9%
CCC(=O)C1CCCN(C(=O)CCc2nnc(C3(c4ccc(Cl)cc4)CCC3)o2)C1 (stereo not drawn) | 19.8% | -2.8% | -14.8 | 4.7% | -4.2% | 35.8%
COc1ccc(OC(C)C(=O)Nc2ccc([N+](=O)[O-])cc2)cc1 (stereo not drawn) | 0.0% | -0.1% | -15.5 | -3.4% | -7.7% | u
Cc1cc(-c2ccccc2)n(-c2cc(N/N=C/c3ccccc3O)ncn2)n1 | 2.06µM* | 5.62µM* | -14.1 | 14.6µM* | u | 11.2µM*
O=C(NC(=S)Nc1ccc(CN2CCCCC2)cc1)c1cccc(OCc2ccccc2)c1 | 23.1µM* | u | 19.0 | -1.5% | 3.0% | 10µM*
CCSc1nnc(-c2sc3nnc(-c4ccccc4)c(-c4ccccc4)c3c2N)o1 | 3.26µM* | 1.7% | -15.1 | 14.1% | u | 15.5%
Clc1ccc(C2=Nn3c(nnc3-c3n[nH]c4c3CCC4)SC2)cc1 | u | -4.0% | 4.9 | u | 6.51µM* | -23.7%
CC(C)C(=O)NC(=S)NCC(=O)c1ccccc1 | u | u | -17.3 | 3.1% | -1.4%[9.22 µM] | 11.2µM*
CC1CN(S(=O)(=O)c2cccc(C(=O)NCCCn3ccnc3)c2)CC(C)O1 (stereo not drawn) | 3.9% | -20.2% | 0.3 | x | 1.4% | -8.1%
Nc1ccc2nn(-c3cccc4ccccc34)nc2c1 | 9.2µM* | 14.2% | 0.1 | u | 18.4µM* | 0.4%
CSCCC(NS(=O)(=O)c1ccc(C)cc1)C(=O)NNC(=O)c1csc(N2CCOCC2)n1 (stereo not drawn) | -0.1% | -12.1% | -19.2 | -1.7% | 8.6% | 2.7%
CC(NC(=S)NC(=O)c1ccccc1)c1ccccc1 (stereo not drawn) | -1.9% | x | -18.9 | x | -2.8% | x
CCOc1cc(C)c(C(C)C)cc1S(=O)(=O)N1CC(C)OC(C)C1 (stereo not drawn) | 2.2% | 6.7% | -4.1 | -6.0% | 11.6% | 20.3%
O=C(NCCc1ccccc1)C1CCC(=O)N1C1CCCC1 (stereo not drawn) | -2.9% | -0.7% | -16.6 | 3.8% | 1.1% | 2.5%
CC(=O)c1ccc(NC(=S)NCCc2ccc(S(N)(=O)=O)cc2)cc1 | 4.3% | -11.8% | -2.1 | 12.9% | -4.9% | u
SMILES | MCF10A rerep | VP16 counter | Giardia kill | Chronic BCR inh | SW480 rerep | RORgamma inh
C/C(=C\C(=S)Nc1ccccc1)Nc1cccc2ccccc12 | 10.3% | u | -4.2 | -6.9% | -6.4% | 15.8µM*
COc1ccc(/C=N/Nc2nc(Nc3ccccc3)nc(N3CCCC3)n2)cc1[N+](=O)[O-] | u | -30.0% | 5.6 | u | 18.4µM* | 12.6µM*
O=S(=O)(Nc1cccc2cccnc12)c1ccc(Br)s1 | x | 1.12µM* | x | x | x | 0.562µM*
CC(=O)c1cccc(NC(=S)NC(=O)Cc2ccccc2)c1 | -12.6% | 5.01µM* | 5.9 | -0.8% | -85.0% | 1.41µM*
COC(=O)C1=C(C)N(Cc2ccccc2)C(=NCc2ccccc2)N[C@H]1c1cccc(F)c1 | -25.0% | -15.8% | -27.4 | u | 10.1% | u
CCOC(=O)C1(Cc2cccc(OC)c2)CCN(Cc2ccccc2)CC1 | 15.2% | -1.0% | -12.5 | -6.0% | -31.9% | -1.5%
O=C(COC(=O)/C=C/c1cccc(C(F)(F)F)c1)NCCN1C(=O)CSC1=O | 25.9µM* | x | -9.3 | -3.6% | 12.1% | x
CCOc1ccc(NS(=O)(=O)c2ccc(-c3cnc(C4CC4)o3)cc2)cc1 | 6.51µM* | 1.5% | -3.3 | -18.3% | 30.0% | 30.0%
Cc1ccc(S(=O)(=O)CC(=O)N(CCCN2CCOCC2)c2nc3c(F)cccc3s2)cc1 | -8.0% | x | -8.2 | 4.9% | -4.0% | x
CC/C(Cc1ccccc1)=N/NC(=O)CNC(=O)c1ccc(Cl)cc1Cl | 0.9% | x | 0.1 | -14.9% | -16.7% | x
Cc1ccc(-n2nc3ccc(NC(=O)/C=C/c4ccco4)cc3n2)cc1 | 11.6µM* | 4.0% | -0.5 | u | u | 40.9%
CC1=C(C(=O)OC2CCCCC2)C(c2cccnc2)n2nnnc2N1 (stereo not drawn) | 2.4% | 15.8µM* | 4.7 | -0.6% | 0.9% | 24.3%
O=C(CCl)NC1CCCc2ccccc21 (stereo not drawn) | 3.2% | -4.9% | -4.1 | -3.9% | 8.0% | -11.5%
Fc1ccc(-c2csc3ncnc(N4CCc5ccccc5C4)c23)cc1 | 10.3µM* | 5.8% | 6.7 | u | 17.0% | u
Cc1ccc(C)c(-n2c(C)cc(/C=N/NC(=O)c3c(C)nc4cc(C)ccn34)c2C)c1 | 12.3% | 14.1µM* | 1.3 | 9.3% | -1.5% | u
CCOC(=O)C(=N/O)/C(C)=N/NC(=O)C(=O)Nc1ccc(Cl)cc1 | -1.2% | 20µM* | -12.7 | 4.7% | -18.0% | -44.0%
Cc1c(C(=O)OCc2ccccc2)[nH]c2c1C(=O)CC(c1ccco1)C2 (stereo not drawn) | u | u | 5.0 | u | u | -18.4%
CCOc1cccc(C(=O)NC(=S)Nc2ccccc2)c1 | 1.6% | u | -3.4 | u | -5.3% | 4.47µM*
CCn1c(Cl)c(C=O)s/c1=N\S(=O)(=O)c1ccccc1 | 1.16µM* | -7.1% | 14.1 | u | 14.6µM* | 9.0%
CC(NS(=O)(=O)c1ccc(OCC(=O)NCc2ccncc2)cc1)c1ccccc1 (stereo not drawn) | 11.6% | 2.2% | 7.9 | -5.4% | -1.6% | -3.1%
COc1cc(/C=N/Nc2nc(Nc3ccccc3)nc(N3CCCCC3)n2)ccc1OCC(=O)O | -3.4% | -13.7% | 0.2 | u | -9.3% | -9.1%
CCCn1nnnc1NCc1ccccc1OCc1cccs1 | -10.1% | 8.9% | 26.5 | 9.7% | 4.1% | 15.7%
